Experimental data taken from PubChem BioAssay (EPA / NIEHS).
Where “and” joins values, the source holds several entries; their conditions need not be identical. Equal values may be shown once. Results filed as inconclusive are left out. The source holds several records for some structures; these can differ, active in one and inactive in another. Calls of active or inactive are those of the source. Rule for the calls, unless noted: active = hit-call score of the fitted dose curve at least 0.9, where 1 is the maximum; inactive = score below 0.9.

Tests used:
[1] = molecular target: Nuclear respiratory factor 1 (Homo sapiens) (UniProt Q16656); experiment: ATG_NRF1_CIS: Attagene CIS-FACTORIAL HepG2 Assay for human Nuclear Respiratory Factor 1 (NRF1) Orphan Gene (AID 2282987); conditions: HepG2 NRF1 cis-element reporter, Attagene multiplex; actives raise or lower the signal
Summary of the method: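 Endogenous NRF1-driven reporter transcription in transfected HepG2 cells after 24 h treatment. Readout: RT-PCR products, 6-FAM labelled and resolved by capillary electrophoresis; changes fitted both directions relative to DMSO.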

[2] = ATG_NFI_CIS: Attagene CIS-FACTORIAL HepG2 Assay for human Nuclear Factor I (NFI) (AID 2282989); conditions: HepG2 cis-regulatory reporter, NFI response element transcription; actives raise or lower the signal
Summary of the method: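 Reporter transcription driven by endogenous transcription factors in HepG2 cells; 24 h treatment. Quantitation by labelled RT-PCR fragments on capillary electrophoresis, gain- or loss-of-signal relative to DMSO.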

[3] = molecular target: Myc proto-oncogene protein (Homo sapiens) (UniProt P01106); experiment: ATG_Myc_CIS: Attagene CIS-FACTORIAL HepG2 Assay for human Myelocytomatosis (Myc) Proto-Oncogene Transcription Factor (AID 2282990); conditions: HepG2, Attagene cis-reporter transcription factor activity; actives raise or lower the signal
Summary of the method: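 Multiplexed cis-reporter transcription in HepG2 cells after 24 h chemical treatment. Reporter mRNA measured by RT-PCR and capillary electrophoresis fluorescence; activity fitted bidirectionally against DMSO control.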

[4] = ATG_NF_kB_CIS: Attagene CIS-FACTORIAL HepG2 Assay for human Nuclear Factor Kappa B (NF-kB) (AID 2282991); conditions: HepG2 Attagene cis-factorial NF-kB reporter mRNA; actives raise or lower the signal
Summary of the method: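 Readout is reporter transcript level, gain or loss versus DMSO, measured 24 h post-dose via RT-PCR, fluorescent labelling and capillary electrophoresis. Human HepG2 liver cells carried transiently transfected CIS reporter constructs reflecting endogenous factors.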

[5] = ATG_NRF2_ARE_CIS: Attagene CIS-FACTORIAL HepG2 Assay for human Nuclear Factor Erythroid 2 Related Factor 2 (NFR2) response to Antioxidant Response Elements (ARE) (AID 2282992); conditions: HepG2 Attagene ARE/NRF2 reporter, transcription factor activity; actives raise or lower the signal
Summary of the method: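 HepG2 cells transiently transfected with multiplexed cis-element reporter constructs, 24 h after chemical dosing; reporter mRNA quantified by RT-PCR, fluorescent primer extension, HpaI digestion and capillary electrophoresis. Bidirectional fit relative to DMSO.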

[6] = ATG_Oct_MLP_CIS: Attagene CIS-FACTORIAL HepG2 Assay for human Octamer-Binding Transcription Factor (Oct) (AID 2282993); conditions: HepG2 Attagene cis-factorial Oct reporter, mRNA; actives raise or lower the signal
Summary of the method: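 Transfected HepG2 cells, 24 h treatment. Reporter mRNA quantified by RT-PCR–capillary electrophoresis; bidirectional fitting against DMSO.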

[7] = molecular target: Cellular tumor antigen p53 (Homo sapiens) (UniProt P04637); experiment: ATG_p53_CIS: Attagene CIS-FACTORIAL HepG2 Assay for human p53 Transcription Factor (AID 2282994); conditions: HepG2 p53 cis-element reporter, Attagene mRNA; actives raise or lower the signal
Summary of the method: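 HepG2 cells transiently transfected with cis-regulated multiple reporter transcription units, dosed 24 h. Reporter mRNA measured by RT-PCR, 6-FAM primer extension, HpaI digestion and capillary electrophoresis; bidirectional fit relative to DMSO.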

[8] = BSK_3C_TissueFactor: BioMAP Diversity Plus: 3C Assay for Tissue Factor Biomarker Activity (AID 2282997); conditions: BioMAP 3C HUVEC, tissue factor biomarker readout; actives raise or lower the signal
Summary of the method: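 Primary human umbilical vein endothelial cells in the 3C system were exposed to test chemical for 24 h, then Tissue Factor measured by ELISA. Activity was fitted bidirectionally against DMSO as negative control and baseline.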

[9] = BSK_3C_uPAR: BioMAP Diversity Plus: 3C Assay for Urokinase-type plasminogen activator receptor (uPAR) Biomarker Activity (AID 2282998); conditions: BioMAP 3C HUVEC, uPAR biomarker ELISA; actives raise or lower the signal
Summary of the method: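 Readout: ELISA for surface uPAR. System: human umbilical vein endothelial primary cells, 24 h after chemical exposure. Analysis: bidirectional fit, DMSO baseline.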

[10] = BSK_3C_VCAM1: BioMAP Diversity Plus: 3C Assay for Vascular cell adhesion molecule 1 (VCAM1) Biomarker Activity (AID 2282999); conditions: BioMAP 3C HUVEC, VCAM1 ELISA, cytokine-stimulated; actives raise or lower the signal
Summary of the method: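 Human umbilical vein endothelial cells were dosed with compound for 24 h, after which cell-surface VCAM-1 was quantified by ELISA. Bidirectional curve fitting used DMSO as negative control and activity baseline.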

[11] = BSK_4H_Eotaxin3: BioMAP Diversity Plus: 4H Assay for Eotaxin 3 Biomarker Activity (AID 2283000); conditions: primary human endothelial cells (HUVEC); actives raise or lower the signal
Summary of the method: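 HUVEC, 24 h post-dose, ELISA for Eotaxin-3/CCL26. Gain or loss of signal fitted bidirectionally vs DMSO baseline.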

[12] = molecular target: human Peroxisome Proliferator-activated Receptor alpha (PPARa), PPARA (gene 5465) (UniProt Q07869); experiment: ATG_PPARa_TRANS: Attagene TRANS-FACTORIAL HepG2 Assay for human Peroxisome Proliferator-activated Receptor alpha (PPARa) (AID 2283001; active = hit-call score of the fitted dose curve at least 0.9, where 1 is the maximum;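 for AC50: potency for gain of reporter signal over DMSO so agonist or activator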)
Summary of the method: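 Gain-of-signal endpoint: reporter mRNA induction relative to DMSO, detected by fluorescent RT-PCR and capillary electrophoresis. HepG2 cells transiently carried GAL4-UAS-driven reporter units plus NR-Gal4 fusion; exposure lasted 24 h.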

[13] = molecular target: human Peroxisome Proliferator-activated Receptor delta (PPARd), PPARD (gene 5467) (UniProt Q03181); experiment: ATG_PPARd_TRANS: Attagene TRANS-FACTORIAL HepG2 Assay for human Peroxisome Proliferator-activated Receptor delta (PPARd) (AID 2283002; active = hit-call score of the fitted dose curve at least 0.9, where 1 is the maximum)
Summary of the method: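 Multiplexed trans-activation format: HepG2 liver cells expressing exogenous NR-Gal4 chimeras and GAL4-UAS reporters were exposed for 24 h. Reporter mRNA was detected by RT-PCR with capillary electrophoresis fluorescence; activity fitted as gain of signal relative to DMSO.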

[14] = molecular target: human Retinoic Acid Receptor beta (RARb), RARB (gene 5915) (UniProt P10826); experiment: ATG_RARb_TRANS: Attagene TRANS-FACTORIAL HepG2 Assay for human Retinoic Acid Receptor beta (AID 2283004; active = hit-call score of the fitted dose curve at least 0.9, where 1 is the maximum)
Summary of the method: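 HepG2 cells transiently transfected with multiplexed GAL4-UAS reporter units expressing chimeric NR–Gal4 fusions; 24 h compound exposure. Reporter mRNA quantified by RT-PCR, 6-FAM labelling, HpaI digestion and capillary electrophoresis; gain-of-signal fitted against DMSO baseline.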

[15] = molecular target: Retinoic acid receptor alpha (Homo sapiens) (UniProt P10276); experiment: ATG_RARa_TRANS: Attagene TRANS-FACTORIAL HepG2 Assay for human Retinoic Acid Receptor alpha (RARa) (AID 2283005; active = hit-call score of the fitted dose curve at least 0.9, where 1 is the maximum)
Summary of the method: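 HepG2 cells transiently transfected with multiple reporter units expressing chimeric RARα-GAL4 fusion, with GAL4-UAS-driven reporters. After 24 h compound exposure, reporter mRNA induction quantified by RT-PCR and capillary electrophoresis with fluorescent labeling; gain-of-signal fitted relative to DMSO control.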

[16] = BSK_3C_Proliferation: Cell Proliferation Assessment in the BioMAP Diversity Plus: 3C Assay (AID 2283006); conditions: primary human endothelial cells (HUVEC);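 for AC50: potency may reflect either rise or fall in cell number versus DMSO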
Summary of the method: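 Read-out is total protein by SRB absorbance at 560 nm, taken as a proxy for relative cell number. Primary human umbilical vein endothelium cultured below confluence was dosed for 48 h, TCA-fixed and SRB-stained; curves were fitted bidirectionally versus DMSO.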

[17] = molecular target: Nuclear receptor subfamily 1 group I member 2 (Homo sapiens) (UniProt O75469); experiment: ATG_PXR_TRANS: Attagene TRANS-FACTORIAL HepG2 Assay for human Pregnane X Receptor (PXR) (AID 2283008; active = hit-call score of the fitted dose curve at least 0.9, where 1 is the maximum)
Summary of the method: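 HepG2 cells transiently transfected with GAL4-UAS reporter units and PXR-Gal4 chimera, exposed 24 h. Reporter mRNA quantified by RT-PCR, fluorescent labelling, HpaI digestion and capillary electrophoresis; gain of signal vs DMSO.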

[18] = molecular target: Peroxisome proliferator-activated receptor gamma (Homo sapiens) (UniProt P37231); experiment: ATG_PPARg_TRANS: Attagene TRANS-FACTORIAL HepG2 Assay for human Peroxisome Proliferator-activated Receptor-gamma (PPARg) (AID 2283007; active = hit-call score of the fitted dose curve at least 0.9, where 1 is the maximum)
Summary of the method: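 After 24 h of chemical exposure, transfected HepG2 cells carrying PPARγ-Gal4 chimera reporter constructs are lysed for RNA. Reporter transcripts are measured by RT-PCR and capillary electrophoresis with fluorescent labelling, and gain of signal is fitted versus DMSO.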

[19] = molecular target: human Retinoic Acid Receptor gamma (RARg), RARG (gene 5916) (UniProt P13631); experiment: ATG_RARg_TRANS: Attagene TRANS-FACTORIAL HepG2 Assay for human Retinoic Acid Receptor gamma (RARg) (AID 2283009; active = hit-call score of the fitted dose curve at least 0.9, where 1 is the maximum;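 for AC50: AC50 is for reporter induction above DMSO meaning RARg activation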)
Summary of the method: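 Transient transfection of HepG2 with multi-reporter constructs, then 24 h chemical treatment. Total RNA isolated, reverse-transcribed, PCR-amplified, fluorescently labelled and resolved by capillary electrophoresis; activity scored as mRNA induction versus DMSO.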

[20] = read-out: Intercellular Adhesion Molecule 1 (ICAM1), ICAM1 (gene 3383); experiment: BSK_3C_ICAM1: BioMAP Diversity Plus: 3C Assay for Intercellular Adhesion Molecule 1 (ICAM1) Biomarker Activity (AID 2283003); conditions: primary human endothelial cells (HUVEC); actives raise or lower the signal
Summary of the method: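 ICAM-1 levels measured by ELISA after HUVEC cultures in the 3C system had been dosed for 24 h. Gain or loss of signal relative to DMSO was fitted in both directions.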

Measured: AC50

Sequence of human Peroxisome Proliferator-activated Receptor alpha (PPARa), PPARA (gene 5465) (Q07869 whole entry, looked up, the tested form may be a part): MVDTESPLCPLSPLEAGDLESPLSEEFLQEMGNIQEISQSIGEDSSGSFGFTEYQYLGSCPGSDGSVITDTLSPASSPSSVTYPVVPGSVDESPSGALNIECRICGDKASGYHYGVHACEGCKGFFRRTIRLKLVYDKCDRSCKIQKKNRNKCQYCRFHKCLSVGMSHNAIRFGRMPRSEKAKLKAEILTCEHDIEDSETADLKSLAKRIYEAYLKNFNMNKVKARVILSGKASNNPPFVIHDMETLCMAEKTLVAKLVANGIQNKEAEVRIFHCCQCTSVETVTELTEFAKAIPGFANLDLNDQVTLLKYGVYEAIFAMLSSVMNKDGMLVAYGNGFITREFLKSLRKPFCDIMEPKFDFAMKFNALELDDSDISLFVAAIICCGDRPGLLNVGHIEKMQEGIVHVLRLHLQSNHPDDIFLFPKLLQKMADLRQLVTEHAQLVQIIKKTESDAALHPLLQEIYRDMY
Sequence of Peroxisome proliferator-activated receptor gamma (Homo sapiens) (P37231 whole entry, looked up, the tested form may be a part): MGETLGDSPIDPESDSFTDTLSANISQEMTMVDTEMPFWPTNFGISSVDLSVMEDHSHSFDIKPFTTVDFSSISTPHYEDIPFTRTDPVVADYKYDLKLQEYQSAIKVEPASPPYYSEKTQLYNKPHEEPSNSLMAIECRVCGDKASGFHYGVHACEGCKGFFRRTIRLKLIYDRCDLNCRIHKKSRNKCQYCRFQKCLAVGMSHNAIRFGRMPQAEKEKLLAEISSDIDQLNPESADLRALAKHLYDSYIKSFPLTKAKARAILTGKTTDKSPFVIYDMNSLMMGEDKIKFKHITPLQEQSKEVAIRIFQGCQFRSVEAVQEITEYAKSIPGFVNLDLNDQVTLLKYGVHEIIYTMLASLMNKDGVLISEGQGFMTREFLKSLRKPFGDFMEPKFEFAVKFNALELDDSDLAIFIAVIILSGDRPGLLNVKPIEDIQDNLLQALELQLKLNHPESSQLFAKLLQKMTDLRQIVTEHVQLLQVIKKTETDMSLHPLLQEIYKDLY
Sequence of Cellular tumor antigen p53 (Homo sapiens) (P04637 whole entry, looked up): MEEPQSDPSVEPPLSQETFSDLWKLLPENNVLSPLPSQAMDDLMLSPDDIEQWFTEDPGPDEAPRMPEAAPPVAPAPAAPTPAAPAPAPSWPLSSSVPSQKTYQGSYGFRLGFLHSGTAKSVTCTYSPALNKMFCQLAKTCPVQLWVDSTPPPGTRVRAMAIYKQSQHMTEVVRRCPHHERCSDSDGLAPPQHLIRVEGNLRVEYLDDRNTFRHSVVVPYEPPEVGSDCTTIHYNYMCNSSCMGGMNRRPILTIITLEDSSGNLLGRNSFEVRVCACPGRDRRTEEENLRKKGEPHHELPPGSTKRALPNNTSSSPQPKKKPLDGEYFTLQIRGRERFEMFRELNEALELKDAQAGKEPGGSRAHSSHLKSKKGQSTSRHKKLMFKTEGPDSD
Sequence of Myc proto-oncogene protein (Homo sapiens) (P01106 whole entry, looked up): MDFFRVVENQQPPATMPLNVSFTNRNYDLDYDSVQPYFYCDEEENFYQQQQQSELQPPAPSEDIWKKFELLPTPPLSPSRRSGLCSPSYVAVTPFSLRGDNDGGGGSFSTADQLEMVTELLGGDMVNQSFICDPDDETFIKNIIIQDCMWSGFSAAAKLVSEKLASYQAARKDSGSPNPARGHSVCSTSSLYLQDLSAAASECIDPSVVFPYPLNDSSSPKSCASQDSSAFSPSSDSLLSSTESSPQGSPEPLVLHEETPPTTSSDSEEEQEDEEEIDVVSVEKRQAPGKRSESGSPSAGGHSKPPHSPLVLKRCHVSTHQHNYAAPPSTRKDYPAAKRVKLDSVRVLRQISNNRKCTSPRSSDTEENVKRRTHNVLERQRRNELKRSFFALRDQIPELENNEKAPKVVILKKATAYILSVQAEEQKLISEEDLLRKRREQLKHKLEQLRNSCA
Sequence of human Retinoic Acid Receptor beta (RARb), RARB (gene 5915) (P10826 whole entry, looked up, the tested form may be a part): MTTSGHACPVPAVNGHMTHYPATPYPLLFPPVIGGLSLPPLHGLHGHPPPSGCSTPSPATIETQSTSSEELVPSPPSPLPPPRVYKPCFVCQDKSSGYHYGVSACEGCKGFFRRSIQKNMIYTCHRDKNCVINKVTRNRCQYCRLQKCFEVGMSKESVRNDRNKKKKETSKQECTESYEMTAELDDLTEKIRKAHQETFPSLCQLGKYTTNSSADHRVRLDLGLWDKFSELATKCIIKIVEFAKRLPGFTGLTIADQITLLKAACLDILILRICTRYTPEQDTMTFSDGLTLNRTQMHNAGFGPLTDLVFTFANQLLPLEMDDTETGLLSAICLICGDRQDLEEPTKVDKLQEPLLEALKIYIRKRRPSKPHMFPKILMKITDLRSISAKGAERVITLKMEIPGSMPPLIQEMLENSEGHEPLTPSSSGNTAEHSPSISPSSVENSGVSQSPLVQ
Sequence of Nuclear receptor subfamily 1 group I member 2 (Homo sapiens) (O75469 whole entry, looked up, the tested form may be a part): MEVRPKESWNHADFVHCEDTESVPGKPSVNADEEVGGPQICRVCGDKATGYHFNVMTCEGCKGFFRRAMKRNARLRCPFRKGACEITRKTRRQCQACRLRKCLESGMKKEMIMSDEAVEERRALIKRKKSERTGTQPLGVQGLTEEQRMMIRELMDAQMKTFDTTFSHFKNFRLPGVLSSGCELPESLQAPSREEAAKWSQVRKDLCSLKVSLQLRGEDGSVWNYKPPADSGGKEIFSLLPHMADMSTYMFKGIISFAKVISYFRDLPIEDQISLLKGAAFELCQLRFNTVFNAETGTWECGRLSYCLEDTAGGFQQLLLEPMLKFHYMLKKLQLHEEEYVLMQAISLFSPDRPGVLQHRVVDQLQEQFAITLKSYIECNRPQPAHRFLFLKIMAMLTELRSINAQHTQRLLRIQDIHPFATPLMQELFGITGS
Sequence of human Peroxisome Proliferator-activated Receptor delta (PPARd), PPARD (gene 5467) (Q03181 whole entry, looked up, the tested form may be a part): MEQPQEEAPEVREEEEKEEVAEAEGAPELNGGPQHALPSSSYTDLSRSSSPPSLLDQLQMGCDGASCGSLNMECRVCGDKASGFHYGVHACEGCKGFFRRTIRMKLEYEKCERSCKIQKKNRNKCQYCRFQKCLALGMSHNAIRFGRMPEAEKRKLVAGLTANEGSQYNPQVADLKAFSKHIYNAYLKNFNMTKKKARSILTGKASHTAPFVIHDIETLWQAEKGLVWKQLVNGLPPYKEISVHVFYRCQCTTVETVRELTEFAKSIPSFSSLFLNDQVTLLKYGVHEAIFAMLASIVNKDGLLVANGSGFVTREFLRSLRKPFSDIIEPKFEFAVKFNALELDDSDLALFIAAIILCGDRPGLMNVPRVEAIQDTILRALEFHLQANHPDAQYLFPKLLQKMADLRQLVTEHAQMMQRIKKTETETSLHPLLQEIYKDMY
Sequence of Retinoic acid receptor alpha (Homo sapiens) (P10276 whole entry, looked up, the tested form may be a part): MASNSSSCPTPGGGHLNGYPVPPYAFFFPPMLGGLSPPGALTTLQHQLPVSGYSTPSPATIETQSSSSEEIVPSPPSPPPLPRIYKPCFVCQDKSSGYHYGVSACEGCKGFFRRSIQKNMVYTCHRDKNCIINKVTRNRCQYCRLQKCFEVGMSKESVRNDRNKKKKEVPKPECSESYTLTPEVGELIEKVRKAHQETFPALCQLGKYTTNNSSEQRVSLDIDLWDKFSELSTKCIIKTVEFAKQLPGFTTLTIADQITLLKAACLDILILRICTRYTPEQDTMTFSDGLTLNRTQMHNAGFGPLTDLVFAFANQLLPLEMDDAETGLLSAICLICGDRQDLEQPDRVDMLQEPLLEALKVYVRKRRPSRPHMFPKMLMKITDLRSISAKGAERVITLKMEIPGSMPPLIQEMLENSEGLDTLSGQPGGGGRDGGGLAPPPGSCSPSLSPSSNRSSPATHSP
Sequence of Nuclear respiratory factor 1 (Homo sapiens) (Q16656 whole entry, looked up): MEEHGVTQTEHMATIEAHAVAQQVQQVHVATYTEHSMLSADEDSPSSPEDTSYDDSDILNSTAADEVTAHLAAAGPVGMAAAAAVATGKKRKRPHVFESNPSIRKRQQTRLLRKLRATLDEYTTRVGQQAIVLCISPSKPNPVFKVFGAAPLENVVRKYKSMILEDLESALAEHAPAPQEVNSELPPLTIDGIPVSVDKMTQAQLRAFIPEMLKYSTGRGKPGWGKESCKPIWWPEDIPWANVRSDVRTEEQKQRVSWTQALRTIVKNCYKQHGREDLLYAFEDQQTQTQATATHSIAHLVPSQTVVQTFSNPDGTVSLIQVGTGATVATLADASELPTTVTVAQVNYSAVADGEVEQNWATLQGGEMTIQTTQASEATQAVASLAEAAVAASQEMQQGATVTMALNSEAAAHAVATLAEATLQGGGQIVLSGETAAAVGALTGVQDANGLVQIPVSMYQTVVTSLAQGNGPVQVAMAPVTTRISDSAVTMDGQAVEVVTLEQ
Sequence of human Retinoic Acid Receptor gamma (RARg), RARG (gene 5916) (P13631 whole entry, looked up): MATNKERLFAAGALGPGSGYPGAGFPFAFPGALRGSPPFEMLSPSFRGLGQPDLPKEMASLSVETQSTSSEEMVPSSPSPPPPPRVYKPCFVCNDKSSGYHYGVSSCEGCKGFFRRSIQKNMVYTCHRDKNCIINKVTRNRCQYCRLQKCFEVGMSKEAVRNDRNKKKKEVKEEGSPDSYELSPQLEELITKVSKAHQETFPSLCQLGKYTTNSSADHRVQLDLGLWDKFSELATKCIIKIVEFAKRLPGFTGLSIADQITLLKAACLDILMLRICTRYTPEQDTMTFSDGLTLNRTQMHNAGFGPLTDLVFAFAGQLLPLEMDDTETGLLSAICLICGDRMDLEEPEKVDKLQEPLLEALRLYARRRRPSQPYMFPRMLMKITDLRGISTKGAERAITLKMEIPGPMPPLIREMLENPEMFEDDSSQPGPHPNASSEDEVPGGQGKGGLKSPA

O=C(O)C(F)(OC(F)(F)C(F)(OC(F)(F)C(F)(OC(F)(F)C(F)(F)C(F)(F)F)C(F)(F)F)C(F)(F)F)C(F)(F)F (configuration not stated)
not listed: [18] | [19] | [20]
inactive: all other assays above

CCCCCCCCCCCCCCCC[N+](C)(C)Cc1ccccc1
active: [3] 25.1 µM | [8] 20 µM | [9] 20 µM | [10] 8.49 µM | [11] 6.55 µM | [12] 45 µM | [16] 0.604 µM | [18] 60.2 µM | [19] 49.9 µM
not listed: [13] | [20]
inactive: all other assays above

Oc1ccc(Nc2ccccc2)cc1
active: [5] 43.9 µM | [10] 20 µM | [11] 0.547 µM | [16] 14.6 µM | [18] 23.4 µM | [17] 20.5 µM
not listed: [14] | [15] | [19] | [20]
inactive: all other assays above

O=C(O)C(F)(F)C(F)(F)C(F)(F)C(F)(F)C(F)(F)C(F)(F)C(F)(F)C(F)(F)Cl
active: [5] 12.7 µM | [6] 50 µM and 57.9 µM | [7] 57.7 µM and 69.5 µM | [8] 54.4 µM | [9] 44.9 µM | [10] 48.7 µM | [11] 49.9 µM | [12] 20.2 µM and 18.8 µM | [16] 53.2 µM and 48.1 µM | [17] 50 µM
inactive: [1] | [2] | [3] | [4] | [5] | [8] | [9] | [11] | [13] | [17]

CO[Si](OC)(c1ccccc1)c1ccccc1
active: [9] 34.8 µM | [10] 36.7 µM | [16] 37 µM | [17] 15.4 µM
not listed: [13] | [18] | [20]
inactive: all other assays above

N=C(N)C(F)(F)C(F)(F)C(F)(F)C(F)(F)C(F)(F)C(F)(F)C(F)(F)F
active: [2] 271 µM | [5] 125 µM | [7] 88.9 µM | [10] 24.1 µM and 15 µM | [11] 36.8 µM and 30 µM | [16] 50.7 µM and 24.7 µM
not listed: [13] | [14] | [15] | [19]
inactive: all other assays above

FC(F)(F)C(F)(F)C(F)(F)C(F)(F)C(F)(F)C(F)(F)CCS
not listed: [14] | [15] | [19]
inactive: all other assays above

CCN(CC)c1ccc2c(C)cc(=O)oc2c1
active: [5] 59.3 µM | [8] 20 µM | [16] 30.6 µM | [18] 27.2 µM | [17] 3.63 µM
not listed: [14] | [15] | [19]
inactive: all other assays above

C=CC(F)(F)C(F)(F)C(F)(F)C(F)(F)C(F)(F)C(F)(F)C(F)(F)C(F)(F)F
not listed: [14] | [17] | [19] | [20]
inactive: all other assays above

CCCCCCS
inactive: [1] | [2] | [3] | [4] | [5] | [6] | [7] | [12] | [13] | [15] | [17]

Cc1ccc(S(=O)(=O)OCC(F)(F)C(F)(F)C(F)(F)C(F)(F)C(F)(F)C(F)F)cc1
active: [16] 30 µM | [17] 2.98 µM
inactive: [1] | [2] | [3] | [4] | [5] | [6] | [7] | [8] | [9] | [10] | [11] | [13] | [14] | [16] | [18]

OCC(F)(F)C(F)(F)C(F)(F)C(F)(F)C(F)(F)C(F)F
not listed: [12] | [19] | [20]
inactive: all other assays above

O=C(OCCOCCOCCOC(=O)c1ccccc1)c1ccccc1
inactive: [1] | [2] | [3] | [4] | [5] | [6] | [7] | [14] | [18]

CC(C)c1ccccc1N
inactive: [1] | [2] | [3] | [4] | [5] | [6] | [7] | [12] | [14] | [17]

CC/C=C\CCOC(C)=O
inactive: [1] | [2] | [3] | [4] | [5] | [6] | [7] | [12] | [17]
